D1 PAM: Potentiators of Human D1 Dopamine Receptor: qHTS. actives 0.036% (n = 360,000). HEK293 TREx D1 cells, calcium flux, dopamine EC20 potentiation. potentiation, % at 10 µM; in the data active means potentiation above about 30%; further: 0% is about no effect
D3 ag: qHTS of D3 Dopamine Receptor Agonist: qHTS; D(3) dopamine receptor (Homo sapiens), P35462; D3R DiscoveRx beta-arrestin cells, luminescence, 90 min; max activation, %; actives 0.58% (n = 410,000); in the data active means max activation above about 30%; further: 0% is about no effect
Target sequence (P35462 whole entry, looked up): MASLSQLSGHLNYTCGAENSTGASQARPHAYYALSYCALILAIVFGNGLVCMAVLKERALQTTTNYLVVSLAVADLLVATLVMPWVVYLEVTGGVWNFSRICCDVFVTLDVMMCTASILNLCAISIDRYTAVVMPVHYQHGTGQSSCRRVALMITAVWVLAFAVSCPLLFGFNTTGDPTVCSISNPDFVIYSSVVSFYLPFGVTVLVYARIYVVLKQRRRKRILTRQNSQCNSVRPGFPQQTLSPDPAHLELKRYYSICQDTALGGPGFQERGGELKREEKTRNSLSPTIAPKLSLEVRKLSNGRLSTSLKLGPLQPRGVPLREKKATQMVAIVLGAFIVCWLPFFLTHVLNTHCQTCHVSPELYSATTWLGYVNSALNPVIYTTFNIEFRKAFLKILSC
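Agonist-mode cell screen: cells plated at 1500/well and incubated overnight at 37 °C, then exposed to library compounds for 90 min at 37 °C. Detection reagent was added for 30–60 min at room temperature, and luminescence was read.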
DRD3 antagonist: qHTS of D3 Dopamine Receptor Antagonist: qHTS; D3R cells, DiscoveRx beta-arrestin luminescence, antagonist mode; stronger effect = lower value; actives 2.5% (n = 360,000); max response, negative = inhibition, %; AID 652054, 2013; in the data active means max response below about -50%; inconclusive means no clear call, values can overlap the other calls; further: on the % scale 0 is the no-effect control and ±100 the full control effect
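Cells expressing the human receptor were seeded at 1500 cells/well, incubated overnight at 37 degrees C in 5% CO2, then exposed to library compounds with dopamine controls for 90 minutes at 37 degrees C before luminescent detection.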
D1 ag: Allosteric Agonists of the Human D1 Dopamine Receptor: qHTS; D(1A) dopamine receptor (Homo sapiens), P21728; activation, % at 2 µM; actives 1% (n = 360,000); HEK293 T-REx D1 cells, calcium flux, agonist mode; in the data active means activation above about 30%; further: 0% is about no effect
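Tetracycline-induced HEK293 TREx D1 cells, force-coupled to calcium signalling, were dye-loaded with a no-wash calcium kit. Compound was pin-added after a 10 s baseline. Fluorescence was read kinetically at 1 cycle/s for 180 s, with calcium rises flagged as agonism.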
D1 antagonist: Antagonist of Human D 1 Dopamine Receptor: qHTS; HEK293 TREx D1 cells, calcium flux, dopamine EC80; stronger effect = lower value; actives 3.2% (n = 360,000); activity change, negative = inhibition, % at 10 µM; D(1A) dopamine receptor (Homo sapiens), P21728; in the data active means activity change below about -30%; further: on the % scale 0 is the no-effect control and ±100 the full control effect
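Calcium flux readout: force-coupled, inducible Hek293 Trex D1 line, cells induced overnight at 30 C with tetracycline, dye-loaded 30–90 min at RT. Antagonism scored against EC80 dopamine challenge given 180 s after compound.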
An asterisk follows results filed as active; ? = inconclusive; . = no result shown. Compounds with a hit are over-represented: about 6.1% of the library has one in this group of screens.

SMILES	D1 PAM	D3 ag	DRD3 antagonist	D1 ag	D1 antagonist
COc1ccc(OC)c(NC(=O)Cn2cnc3sc(C)c(S(=O)(=O)N4CCN(c5ccccc5OC)CC4)c3c2=O)c1	0.3	3.2	.	2.3	-3.3
Cc1ccc(NC(=O)CSCC(=O)Nc2ccc(N3CCOCC3)c(Cl)c2)cc1	-4.2	-16.7	-6.2	5.4	-33.6*
Cc1cccc2c1-c1sc(C(=O)NCCCN3CCCC(C)C3)cc1CO2 (centres undefined)	-18.7	-9.8	-75.8*	18.7	-51.2*
COC1=C(C(=O)O)N2C(=O)[C@@H](NC(=O)[C@H](N)C3=CCC=CC3)[C@H]2SC1	.	-22.1	.	.	.
O=C1COc2ccc(S(=O)(=O)Nc3ccc4c(c3)OCO4)cc2N1	1.2	-9.6	8.0	5.8	-31.7*
Cc1nn(-c2ccccc2)c(C)c1/C=C/C(=O)OCC(=O)N(C)C1CCS(=O)(=O)C1 (centres undefined)	-5.7	-7.1	-16.1	2.2	-83.8*
Cc1c(C(=O)N2CCN(CCc3ccccc3)CC2)oc2ccccc12	-2.7	-26.2	-86.2*	2.2	-32.0*
COc1ccc(Nc2cc(C(=O)NC3CCCC3)c3ccccc3n2)cc1	4.3	4.1	.	-0.5	-9.4
Cc1cc(C)cc(-n2c(C)cc(/C=N/NC(=O)CSc3ncccn3)c2C)c1	6.5	-5.3	-24.3	44.1*	14.2
CCOc1cccc(-c2c(C(=O)N/N=C/c3sccc3C)nnn2-c2nonc2N)c1	3.9	-6.8	-11.5	4.4	2.8
Cc1ccc(NC(=O)NC2CCCCCCC2)cc1	-10.9	-8.1	-7.5	1.5	-32.3*
COc1ccc(C2C(C(=O)c3ccccc3)N3c4ccccc4C=CC3C2[N+](=O)[O-])cc1 (centres undefined)	-3.1	6.1	-5.4	41.2*	-5.6
CCOC(=O)C1=C(CSc2nc3ccccc3s2)NC(=O)NC1c1cc(C)ccc1C (centres undefined)	-5.8	30.9*	34.1	4.9	1.6
COc1ccccc1C(CNC(=O)CNC(=O)c1ccc(C)c(C)c1)N1CCCC1 (centres undefined)	.	-9.0	5.2	3.8	-19.9
CCOC(=O)c1cccc(NS(=O)(=O)c2cc3c(cc2C)NC(=O)CO3)c1	-4.0	1.2	.	1.4	-46.4*
O=c1[nH]c(CN2CCN(c3ccccc3)CC2)nc2scc(-c3ccccc3)c12	0.9	107.9*	-4.7	-0.1	7.3
O=C(O)c1cc2c(cc1NC(=O)C1CCCC1)OCCO2	-9.3	1.4	-2.7	5.8	-8.4
O=C(CSc1nc2ccccc2o1)Nc1nc(-c2ccccc2)c(-c2ccccc2)s1	-9.0	1.5	-25.1	0.1	-90.2*
Cc1ccc2oc(C(=O)Nc3ccc(S(=O)(=O)Nc4ncccn4)cc3)c(C)c2c1	1.7	-3.7	0.1	3.4	2.3
COc1ccc(CN2C3CCC2CC(NC(=O)c2cc(OC)c(OC)c(OC)c2)C3)cc1 (centres undefined)	-4.3	-25.4	-66.4*	0.6	10.3
CCc1ccc(CNC(=O)c2ccc(OC)c(OC3CCN(C(C)C)CC3)c2)nc1	-12.8	2.4	-1.4	-0.1	-80.0*
COC(=O)c1ccc2nc(-c3cccc(Cl)c3)c(Cc3ccccc3OC)n2c1	.	-6.1	6.9	.	.
O=C1c2cccc3c(N4CCCCC4)ccc(c23)C(=O)N1c1ccc(O)cc1	-2.8	17.4	0.4	359.0*	19.6
O=c1c2c(-c3ccccc3)csc2ncn1/N=C/c1c2ccccc2cc2ccccc12	-0.6	14.3	29.9	5.5	.
COC(=O)C1=NN(C(=O)c2ccccc2)C(C)(O)C1 (centres undefined)	0.6	-5.6	-15.8	2.6	2.4
O=c1[nH]c2ccccc2nc1/C=C(\O)C1CC1	7.7	-18.8	-18.1	0.5	9.8
COc1ccc(-c2noc(=O)n2CC(=O)N2CCC(Cc3ccccc3)CC2)cc1	7.7	0.7	-1.6	7.2	18.1
Cn1nc(-c2ccccc2F)c2cc(C(=O)NCc3ccccc3Cl)sc21	-2.4	3.5	.	16.0	-9.0
CCCN(CCC)C(=O)Cn1c(=O)n(-c2cccc(OC)c2)c(=O)c2c(C)c(C(=O)N(C)C)sc21	-1.6	-5.6	.	3.4	8.7
COc1ccc(OC(C)C(=O)Nc2ccc([N+](=O)[O-])cc2)cc1 (centres undefined)	-1.5	-7.1	3.6	22.6	-44.4*
